This is a sample that favours compounds with a hit; in the whole collection about 11% have one here.
Gal4-VP16 FLuc: Gal4-VP16 reporter inhibition counter-screen; Drosophila S2 Gal4-VP16 UAS-luciferase, luminescence, 20 h; Potency, µM (doses to about 53.6 µM), usual class: inhibitors; hit rate 3.5% among 310,000; AID 2546;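 also: Gal4-VP16 expression switched on by copper sulfate through the metallothionein promoter; nearly all actives have a fitted effect of over 50% in size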
SW480 rereplic: DNA re-replication induction in SW480 cells; SW480 DNA re-replication, Hoechst DNA content imaging, 48 h; Potency, µM (titrated, usually from 46.1 µM), most hits filed as activators; hit rate 1.8% among 340,000; AID 624297; also: nearly all actives have a fitted effect of over 55% in size
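Readout is total intensity of Hoechst-stained nuclei, excited at 405 nm and collected at 500-530 nm. Compound treatment lasted 48 hr at 37 C in 5% CO2 before staining.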
RORgamma inh: ROR gamma (mouse) transcription inhibition. Potency, µM (series often up to 53.6 µM), actives largely listed as inhibitors. Drosophila S2 Gal4-RORgamma UAS-luciferase reporter, 20 h. hit rate 5.4% among 310,000. P51450. AID 2551; also: nearly all actives have a fitted effect of over 60% in size
Target sequence (P51450 whole entry, looked up, the tested form may be a part): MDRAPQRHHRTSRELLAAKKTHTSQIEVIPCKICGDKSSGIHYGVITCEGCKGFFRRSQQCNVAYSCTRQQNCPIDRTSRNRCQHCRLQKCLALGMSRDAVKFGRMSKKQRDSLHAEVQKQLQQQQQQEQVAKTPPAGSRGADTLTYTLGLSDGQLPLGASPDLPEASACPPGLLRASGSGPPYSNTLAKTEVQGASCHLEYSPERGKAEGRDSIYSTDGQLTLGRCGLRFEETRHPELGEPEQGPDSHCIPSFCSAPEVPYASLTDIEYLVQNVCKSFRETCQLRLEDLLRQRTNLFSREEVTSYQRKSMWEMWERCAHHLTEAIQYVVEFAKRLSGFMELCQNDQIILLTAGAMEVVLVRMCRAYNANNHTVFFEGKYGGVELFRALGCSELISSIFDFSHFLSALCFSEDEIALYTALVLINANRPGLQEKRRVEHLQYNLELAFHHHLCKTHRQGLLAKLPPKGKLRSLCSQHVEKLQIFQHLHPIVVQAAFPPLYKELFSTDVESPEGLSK
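A Gal4/UAS one-hybrid system in insect cells: metallothionein-promoter Gal4–ROR gamma fusion plus Photinus luciferase reporter. Copper sulfate 700 uM final, 20 hr ambient incubation, luminescent detection after 10 min with reagent.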
MCF10A rereplic: induces DNA re-replication in MCF 10a normal breast cells; MCF 10A DNA re-replication, Hoechst nuclear intensity, 48 h; Potency, µM (top dose mostly 46.1 µM), usual class: activators; hit rate 2.9% among 350,000; also: nearly all actives have a fitted effect of over 50% in size
IL1B secr inh: blocks inflammasome-driven IL-1 beta release | activity change, % at 57.5 µM | THP-1 LPS/ATP IL-1B secretion, AlphaLISA, 16 h; active compounds read low | hit rate 4.7% among 360,000; in the data active = activity change below about -50%; inconclusive = mostly about -30% to -49%
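THP-1 cells pretreated 1 hr with compounds (up to 57.5 uM final), then stimulated with LPS (250 ng/mL final) plus ATP (1.25 mM final); secreted IL-1B measured by AlphaLISA after 16 hr, decreased signal indicating inhibition.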
A number is an active result; [ ] = dose if it differs, or a comment. Unless noted, calls follow the shape of the dose curve; as a rule, active = well fitted curve in the direction sought with a large enough effect; inconclusive = small, poorly fitted or top-dose-only effect, or another doubt; inactive = no such curve, though single readings can be large; an effect the other way counts as inactive or inconclusive.

For Clc1nc(CN2CCCCC2)nc2sc3c(c12)CCCC3 the results were Gal4-VP16 FLuc inactive, SW480 rereplic inconclusive, RORgamma inh inactive, MCF10A rereplic inconclusive and IL1B secr inh inconclusive.
Screening CC(=O)C1=C(O)C(=O)N(c2ccc(Br)cn2)C1c1ccc(F)cc1 (stereo not given) returned Gal4-VP16 FLuc inconclusive, SW480 rereplic 7.3µM, RORgamma inh inactive, MCF10A rereplic inactive and IL1B secr inh inactive.
`CCCNC(=O)c1ccc(Cn2cc(-c3ccc(OC)cc3)nc2C(C)N)cc1` (stereo not given) gave SW480 rereplic inactive, MCF10A rereplic inactive and IL1B secr inh inactive.
COCCC(=O)N1CCC(Oc2ccc(C(=O)NCc3cccc(C)n3)cc2)CC1 was read as Gal4-VP16 FLuc inactive, SW480 rereplic inactive, RORgamma inh inactive, MCF10A rereplic inactive and IL1B secr inh inactive.
`CC(C)NC(=S)N/N=C/c1ccc2c(c1)OCCO2` gave Gal4-VP16 FLuc inconclusive, SW480 rereplic inactive, RORgamma inh 2.2µM, MCF10A rereplic inconclusive and IL1B secr inh inactive.
Screening CC(=O)Cc1nsc(NC(=O)c2ccc(-c3cccc(Cl)c3)o2)n1 returned Gal4-VP16 FLuc inactive, SW480 rereplic inconclusive, RORgamma inh inactive, MCF10A rereplic 10µM and IL1B secr inh inactive.
For O=C(CN1C(=O)NC2(CCCCC2)C1=O)Nc1cc(C(F)(F)F)ccc1N1CCCCC1 the results were SW480 rereplic inconclusive, MCF10A rereplic inconclusive and IL1B secr inh inactive.
Screening O=C(Cc1ccccc1Cl)Nc1nc2ccccc2[nH]1 returned Gal4-VP16 FLuc inconclusive, SW480 rereplic inactive, RORgamma inh 7.08µM, MCF10A rereplic inactive and IL1B secr inh inactive.
For Cc1ccc2c(Cl)cc(Cl)c(OCC(=O)NC(=O)NCc3ccco3)c2n1 the results were Gal4-VP16 FLuc inactive, SW480 rereplic inactive, RORgamma inh 10µM, MCF10A rereplic inactive and IL1B secr inh inactive.
N#Cc1ccc(-c2ccc3c(c2)OCO3)nc1SCC(=O)OCc1ccccc1 was read as Gal4-VP16 FLuc inactive, SW480 rereplic inactive, RORgamma inh inactive, MCF10A rereplic inactive and IL1B secr inh inactive.
For COc1ccc(C2C3=C(CCCC3=O)N(CC(=O)O)C3=C2C(=O)CCC3)cc1Cl the results were Gal4-VP16 FLuc inactive, SW480 rereplic inconclusive, RORgamma inh inactive, MCF10A rereplic 21µM and IL1B secr inh inactive.
Cc1nc(C(=O)NNC(=O)c2ccc(Cl)cc2)cs1 was read as Gal4-VP16 FLuc inconclusive, SW480 rereplic inactive, RORgamma inh 4µM, MCF10A rereplic inconclusive and IL1B secr inh inactive.
Screening c1ccc2oc(C3=NCCN3)cc2c1 returned Gal4-VP16 FLuc inactive and RORgamma inh inactive.
COc1ccc(C2/C=C\CN(CC(C)C)C(C)C(=O)N2Cc2ccc(F)cc2)cc1 (stereo not given) was read as Gal4-VP16 FLuc inactive and RORgamma inh inactive.
For Cc1cccc(NC(=O)/C=C/c2ccc([N+](=O)[O-])s2)c1 the results were Gal4-VP16 FLuc 3.2µM, SW480 rereplic 6.5µM, RORgamma inh 6.3µM, MCF10A rereplic 2.3µM and IL1B secr inh -97.
`O=C(COc1ccc(Cl)cc1Cl)NNC(=S)NC(=O)c1ccco1` gave Gal4-VP16 FLuc inconclusive, SW480 rereplic inactive, RORgamma inh 11µM and MCF10A rereplic inactive.
O=S(=O)(CC=CCS(=O)(=O)c1ccccc1)c1ccccc1 was read as SW480 rereplic inactive, MCF10A rereplic inactive and IL1B secr inh inactive.
For O=C(Cn1nnc(-c2ccc(CN3CCOCC3)cc2)n1)N(c1ccccc1)c1ccccc1 the results were Gal4-VP16 FLuc inactive, SW480 rereplic inactive, RORgamma inh inactive, MCF10A rereplic inconclusive and IL1B secr inh inactive.
`COCC(=O)N1CCC[C@@]2(CCN(C(c3ccccc3)c3ccccc3)C2)C1` gave Gal4-VP16 FLuc inactive and RORgamma inh inactive.
O=C(CCN1CCCO1)N1CCCC(Nc2cccc(F)c2)C1 (stereo not given) was read as IL1B secr inh inactive.
CC1=NN(c2cccc(C(=O)O)c2)C(=O)/C1=C\C=C\c1ccco1 was read as Gal4-VP16 FLuc inconclusive, SW480 rereplic inconclusive, RORgamma inh 3.5µM, MCF10A rereplic inconclusive and IL1B secr inh -96.
CCc1cccc(OCC(=O)Nc2ccccc2N2CCCC2)c1 was read as SW480 rereplic inactive, MCF10A rereplic inconclusive and IL1B secr inh inactive.
For CCCC(=O)Nc1ccc2c(c1)nc(CN1CCN(C(=O)OCC)CC1)n2CC the results were Gal4-VP16 FLuc inactive, SW480 rereplic 9.2µM, RORgamma inh inactive, MCF10A rereplic 7.31µM and IL1B secr inh inactive.
For Cn1c2ccccc2c(=O)c2ccc(-c3ccc4c(c3)OCO4)cc21 the results were Gal4-VP16 FLuc inactive, SW480 rereplic inconclusive, RORgamma inh inactive, MCF10A rereplic 14.6µM and IL1B secr inh inactive.
Cc1ccc(C)c(-c2ccc(C(=O)O)o2)c1 was read as Gal4-VP16 FLuc inactive and RORgamma inh 13µM.
For O=C(c1cccs1)N1CCN(Cc2ccccc2)CC1 the results were Gal4-VP16 FLuc inactive, SW480 rereplic inactive, RORgamma inh inactive, MCF10A rereplic inactive and IL1B secr inh inactive.
Screening C/C(=N/NC(=O)c1ccccn1)c1ccco1 returned Gal4-VP16 FLuc inconclusive, SW480 rereplic inactive, RORgamma inh 10µM, MCF10A rereplic inactive and IL1B secr inh inactive.
NC(=O)c1nsnc1-c1ccccc1O was read as Gal4-VP16 FLuc inactive, SW480 rereplic inactive, RORgamma inh 22µM, MCF10A rereplic inactive and IL1B secr inh inactive.
C=CCC[C@H](Cc1ccc(F)cc1)C(=O)OC[C@H](Cc1c[nH]c2ccccc12)NC(=O)[C@@H](CC=C)CC(=O)N[C@@H](CO)Cc1ccccc1 was read as SW480 rereplic inactive, MCF10A rereplic inconclusive and IL1B secr inh inactive.
`O=C(CN1CCCc2ccccc21)N/N=C/c1ccc(F)cc1F` gave Gal4-VP16 FLuc inactive, SW480 rereplic inactive, RORgamma inh inactive, MCF10A rereplic inconclusive and IL1B secr inh inactive.
Screening Cc1ccc(NC(=O)c2cnccn2)c(OC(F)F)c1 returned SW480 rereplic inactive, RORgamma inh inactive[0.365 µM], MCF10A rereplic inactive and IL1B secr inh inactive.
Screening C=CC[C@@H]1C=C[C@H](O/N=C(\C)CCN2CCCc3nc(C)c(C)cc32)[C@H](CO)O1 returned Gal4-VP16 FLuc inactive[10 µM] and RORgamma inh inactive[10 µM].
Screening CC(C)(C)C#CCn1c(/C=[N+](\[O-])C2CCCCC2)nc2ccccc21 returned Gal4-VP16 FLuc inactive, SW480 rereplic inconclusive, RORgamma inh 10µM, MCF10A rereplic inactive and IL1B secr inh inactive.
`Cc1cc(C)nc(Sc2ncnc(N)c2[N+](=O)[O-])n1` gave Gal4-VP16 FLuc 8.9µM, SW480 rereplic inconclusive, RORgamma inh 6.3µM, MCF10A rereplic 21µM and IL1B secr inh -128.
Cc1ccc(-n2c(C)nn(Cc3ccc([N+](=O)[O-])cc3)c2=O)cc1 was read as Gal4-VP16 FLuc inactive, SW480 rereplic inactive, RORgamma inh inactive, MCF10A rereplic inactive and IL1B secr inh inactive.

Assay outcomes as filed in PubChem BioAssay.
